Active and inactive are the calls of the source. How the source made its calls: active means hit-call score of the fitted dose curve at least 0.9, where 1 is the maximum; inactive means score below 0.9.
Experiments:
[1] = target: Paired box protein Pax-6 (Homo sapiens) (UniProt P26367); assay: ATG_Pax6_CIS: Attagene CIS-FACTORIAL HepG2 Assay for human Paired Box 6 (PAX6) (AID 2282956); settings: HepG2 CIS-FACTORIAL PAX6 reporter transcription, RNA readout; actives raise or lower the signal
Summary of the method: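 HepG2 cells transiently transfected with multiplexed cis-promoter reporter units (endogenous TF activity) were dosed for 24 h. Reporter mRNA was quantified by RT-PCR, 6-FAM labeling, HpaI digestion and capillary electrophoresis; bidirectional fitting versus DMSO baseline.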

[2] = ATG_PXRE_CIS: Attagene CIS-FACTORIAL HepG2 Assay for human Pregnane X Receptor Element (PXRE) (AID 2282957); settings: HepG2 Attagene CIS-FACTORIAL PXRE reporter, mRNA; actives raise or lower the signal
Summary of the method: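 Transfect HepG2 with MRTUs (cis promoter elements); dose chemical, incubate 24 h; isolate RNA, RT with oligo(dT), PCR, 6-FAM label, HpaI cut, CE. Gain/loss fit vs DMSO.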

[3] = ATG_RORE_CIS: Attagene CIS-FACTORIAL HepG2 Assay for human RAR-related Orphan Receptor Element (RORE) (AID 2282959); settings: HepG2 Attagene cis-factorial RORE reporter, mRNA; actives raise or lower the signal
Summary of the method: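 Fluorescence intensity of reporter-specific cDNA fragments, separated by capillary electrophoresis, gives the signal. Source: HepG2 liver cells transiently transfected with cis-element reporters and exposed 24 h; DMSO-normalized bidirectional fit.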

[4] = ATG_Sox_CIS: Attagene CIS-FACTORIAL HepG2 Assay for human SRY-box transcription factor (SOX) (AID 2282960); settings: HepG2 Attagene cis-factorial SOX reporter, mRNA; actives raise or lower the signal
Summary of the method: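 After 24 h of chemical treatment, transfected HepG2 reporter cells are lysed for total RNA. Transcript levels come from RT-PCR with labelled primer extension and capillary electrophoresis, analysed bidirectionally versus DMSO.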

[5] = ATG_SREBP_CIS: Attagene CIS-FACTORIAL HepG2 Assay for human Sterol Regulatory Element Binding (SREBP) (AID 2282962); settings: HepG2 Attagene cis-factorial SREBP reporter, mRNA; actives raise or lower the signal
Summary of the method: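 HepG2 cells transiently transfected with multiplexed cis-element reporter units report endogenous transcription factor activity. After 24 h of chemical exposure, reporter mRNA was quantified by RT-PCR, 6-FAM labelling, HpaI digestion and capillary electrophoresis; bidirectional fits used DMSO as baseline.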

[6] = target: Signal transducer and activator of transcription 3 (Homo sapiens) (UniProt P40763); assay: ATG_STAT3_CIS: Attagene CIS-FACTORIAL HepG2 Assay for human Signal Transducer and Activator of Transcription 3 (STAT3) (AID 2282963); settings: HepG2, Attagene cis-factorial STAT3 reporter transcription; actives raise or lower the signal
Sequence of Signal transducer and activator of transcription 3 (Homo sapiens) (P40763 whole entry, looked up): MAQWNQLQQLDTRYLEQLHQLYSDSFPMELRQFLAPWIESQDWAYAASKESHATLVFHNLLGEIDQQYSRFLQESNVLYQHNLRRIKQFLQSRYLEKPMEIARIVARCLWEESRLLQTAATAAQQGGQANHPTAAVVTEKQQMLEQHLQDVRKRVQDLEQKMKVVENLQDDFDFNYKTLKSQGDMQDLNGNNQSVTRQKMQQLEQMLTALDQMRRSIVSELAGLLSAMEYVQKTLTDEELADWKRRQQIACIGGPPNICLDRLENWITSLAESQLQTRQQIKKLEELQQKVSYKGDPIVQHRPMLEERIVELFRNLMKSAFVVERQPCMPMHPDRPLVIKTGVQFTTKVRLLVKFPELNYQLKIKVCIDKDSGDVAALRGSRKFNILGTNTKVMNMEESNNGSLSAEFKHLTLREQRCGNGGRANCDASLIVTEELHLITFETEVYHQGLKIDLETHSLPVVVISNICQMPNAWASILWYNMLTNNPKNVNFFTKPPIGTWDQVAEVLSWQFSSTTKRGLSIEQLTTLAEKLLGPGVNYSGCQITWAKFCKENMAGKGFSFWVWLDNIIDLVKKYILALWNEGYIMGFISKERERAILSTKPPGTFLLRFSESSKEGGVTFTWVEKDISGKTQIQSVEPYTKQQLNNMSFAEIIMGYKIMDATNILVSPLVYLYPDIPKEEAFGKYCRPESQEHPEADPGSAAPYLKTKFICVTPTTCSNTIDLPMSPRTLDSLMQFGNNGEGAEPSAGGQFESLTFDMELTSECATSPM
Summary of the method: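 Transcript-level reporter assay. HepG2 transient MRTU transfection, 24 h exposure, fluorescence detection after RT-PCR and CE; DMSO baseline.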

[7] = ATG_TCF_b_cat_CIS: Attagene CIS-FACTORIAL HepG2 Assay for human T-Cell-Factor with beta-catenin (TCF/b-cat) (AID 2282965); settings: HepG2 TCF/beta-catenin cis-reporter transcription, actives raise or lower the signal
Summary of the method: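 Using capillary electrophoresis as the read-out, labelled reporter cDNA fragments from transiently transfected HepG2 were sized and quantified. Exposure lasted 24 hours; activity in either direction was referenced to DMSO.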

[8] = target: Transcription factor Sp1 (Homo sapiens) (UniProt P08047); assay: ATG_Sp1_CIS: Attagene CIS-FACTORIAL HepG2 Assay for human Specificity Protein 1 (Sp1) (AID 2282961); settings: HepG2 Sp1 cis-reporter transcription, actives raise or lower the signal
Sequence of Transcription factor Sp1 (Homo sapiens) (P08047 whole entry, looked up): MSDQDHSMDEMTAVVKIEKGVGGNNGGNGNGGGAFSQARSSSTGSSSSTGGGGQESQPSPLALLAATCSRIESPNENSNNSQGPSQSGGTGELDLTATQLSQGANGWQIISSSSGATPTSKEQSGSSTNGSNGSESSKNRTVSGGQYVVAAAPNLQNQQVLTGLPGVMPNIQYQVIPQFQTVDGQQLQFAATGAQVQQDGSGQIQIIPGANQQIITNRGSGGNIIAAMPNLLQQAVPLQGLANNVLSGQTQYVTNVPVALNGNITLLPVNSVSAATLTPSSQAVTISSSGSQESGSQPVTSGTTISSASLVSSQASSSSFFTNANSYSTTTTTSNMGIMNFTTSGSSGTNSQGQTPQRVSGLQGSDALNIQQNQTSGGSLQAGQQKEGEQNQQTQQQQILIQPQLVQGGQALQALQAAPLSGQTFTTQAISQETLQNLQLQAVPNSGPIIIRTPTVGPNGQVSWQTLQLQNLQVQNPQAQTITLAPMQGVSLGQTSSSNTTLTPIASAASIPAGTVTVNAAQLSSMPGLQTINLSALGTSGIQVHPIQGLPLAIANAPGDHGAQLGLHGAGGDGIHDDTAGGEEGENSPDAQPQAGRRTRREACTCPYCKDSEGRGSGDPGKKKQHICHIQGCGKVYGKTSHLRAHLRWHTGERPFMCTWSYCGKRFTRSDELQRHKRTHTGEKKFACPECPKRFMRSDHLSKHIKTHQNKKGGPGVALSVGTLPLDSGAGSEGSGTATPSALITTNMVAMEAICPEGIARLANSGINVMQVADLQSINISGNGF
Summary of the method: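 Sp1-driven reporter mRNA, read as capillary electrophoresis fluorescence after RT-PCR, in transiently transfected HepG2 cells dosed for 24 h; signal change in either direction relative to DMSO.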

[9] = ATG_TA_CIS: Attagene CIS-FACTORIAL HepG2 Assay for human TA Basal Promoter (AID 2282964); settings: HepG2 Attagene CIS-factorial TA basal promoter reporter; actives raise or lower the signal
Summary of the method: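 HepG2 cells transiently transfected with multiplexed cis-promoter reporter units, dosed 24 h. Reporter mRNA measured by RT-PCR, 6-FAM labelling, HpaI digestion and capillary electrophoresis; bidirectional fit versus DMSO baseline, serving as background control.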

[10] = ATG_PPRE_CIS: Attagene CIS-FACTORIAL HepG2 Assay for human Peroxisome Proliferator-activated Response Element (PPRE) (AID 2282958); settings: HepG2 PPRE cis-element reporter, Attagene transcription factor profiling; actives raise or lower the signal
Summary of the method: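 Multiplexed reporter transcription units under cis-regulatory promoters were transfected into HepG2 cells to capture endogenous factor activity. A 24 h incubation preceded RNA isolation and fluorescent RT-PCR fragment analysis.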

Measured: AC50

Sequence of Paired box protein Pax-6 (Homo sapiens) (P26367 whole entry, looked up): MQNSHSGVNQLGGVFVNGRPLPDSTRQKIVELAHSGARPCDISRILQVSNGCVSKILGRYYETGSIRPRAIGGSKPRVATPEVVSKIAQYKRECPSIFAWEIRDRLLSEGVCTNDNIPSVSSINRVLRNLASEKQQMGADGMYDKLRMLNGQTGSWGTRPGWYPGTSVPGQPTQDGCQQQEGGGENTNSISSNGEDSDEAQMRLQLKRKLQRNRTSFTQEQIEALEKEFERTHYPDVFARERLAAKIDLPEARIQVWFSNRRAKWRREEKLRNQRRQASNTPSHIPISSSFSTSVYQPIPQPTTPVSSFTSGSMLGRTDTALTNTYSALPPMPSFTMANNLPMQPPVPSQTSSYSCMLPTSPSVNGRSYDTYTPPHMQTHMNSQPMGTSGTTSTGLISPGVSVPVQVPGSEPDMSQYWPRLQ

O=C(Nc1ccc2c(O)c(N=Nc3ccc(N=Nc4ccc(S(=O)(=O)O)cc4)cc3)c(S(=O)(=O)O)cc2c1)c1ccccc1
not listed: [8] | [9] | [10]
inactive: all other assays above

CCCCCCCCCCCC(=O)OCC(O)CO (configuration not stated)
active: [2] 169 µM | [5] 100 µM
not listed: [10]
inactive: all other assays above

Nc1ccn([C@H]2CS[C@@H](CO)O2)c(=O)n1
inactive: [1] | [2] | [3] | [4] | [5] | [9]

CN(C)c1ccncc1
active: [2] 71.6 µM
not listed: [6] | [7] | [10]
inactive: all other assays above

CCCCCCOC(=O)C(C)C
not listed: [8] | [10]
inactive: all other assays above

COc1cc(Cl)c(OC)cc1N
active: [2] 62.4 µM
not listed: [3] | [9] | [10]
inactive: all other assays above

CC(=O)c1ccccn1
not listed: [8] | [10]
inactive: all other assays above

CCC(=O)OCCOc1ccccc1
not listed: [8] | [10]
inactive: all other assays above

Oc1c(Cl)cc(Cl)c(Cl)c1Cc1c(O)c(Cl)cc(Cl)c1Cl
active: [1] 11.1 µM | [2] 0.802 µM | [3] 2.2 µM | [7] 11.1 µM
inactive: [4] | [8] | [5] | [9]

CC/C=C\CCOC(=O)CC
inactive: [1] | [2] | [4] | [5] | [6] | [9]

C1CCOC1
active: [2] 37.3 µM
not listed: [3] | [7] | [10]
inactive: all other assays above

CCO/C=C1\N=C(c2ccccc2)OC1=O
active: [2] 63.8 µM
not listed: [6] | [10]
inactive: all other assays above

CC(C)CCCCCCc1ccc(OCCOCCO)cc1
not listed: [3] | [10]
inactive: all other assays above

CC(C)C(OC(=O)c1ccccc1)C(C)(C)COC(=O)c1ccccc1 (configuration not stated)
active: [2] 1.27 µM
not listed: [3] | [6] | [10]
inactive: all other assays above

CCC(C)c1cc([N+](=O)[O-])cc([N+](=O)[O-])c1OC(=O)OC(C)C (configuration not stated)
active: [1] 25.9 µM | [2] 0.731 µM | [4] 25.3 µM | [5] 25.1 µM
inactive: [3] | [8] | [9] | [7]

CCCCC(CC)COC(=O)c1ccc(O)cc1 (configuration not stated)
active: [2] 11.1 µM
not listed: [10]
inactive: all other assays above

CCN(CCN)c1cccc(C)c1
active: [2] 36.2 µM
not listed: [6] | [10]
inactive: all other assays above

CC(C)=CCCC(C)CCOC=O (configuration not stated)
active: [2] 100 µM
not listed: [6] | [10]
inactive: all other assays above

C=C(C)C(=O)OCCOCCOCCOCCOC(=O)C(=C)C
active: [2] 35.3 µM
not listed: [10]
inactive: all other assays above

OCC(O)c1ccccc1 (configuration not stated)
not listed: [6] | [7] | [10]
inactive: all other assays above

CCOc1ccc(N=Nc2ccc(C=Cc3ccc(N=Nc4ccc(OCC)cc4)cc3S(=O)(=O)O)c(S(=O)(=O)O)c2)cc1
active: [2] 39.9 µM
not listed: [3] | [10]
inactive: all other assays above

CC(C)c1ccccc1O
active: [2] 81.1 µM
not listed: [9] | [10]
inactive: all other assays above

C=C(C)[C@H]1CC=C(C)C(=O)C1
active: [2] 27.9 µM
not listed: [8] | [9] | [10]
inactive: all other assays above

CCCCCCC(O)CCCCCCCCCCC(=O)O (configuration not stated)
active: [10] 18 µM
not listed: [2] | [7]
inactive: all other assays above

c1ccc2[nH]cnc2c1
inactive: [1] | [2] | [3] | [4] | [5]

CS(C)=O
not listed: [6] | [10]
inactive: all other assays above

O=C(O)c1cc(C(=O)O)cc([N+](=O)[O-])c1
not listed: [8] | [10]
inactive: all other assays above

O=CN1CCOCC1
not listed: [2] | [7]
inactive: all other assays above

C[C@@H]1CCN(C(=O)[C@H](CCCN=C(N)N)NS(=O)(=O)c2cccc3c2NC[C@H](C)C3)[C@@H](C(=O)O)C1
not listed: [3] | [10]
inactive: all other assays above

CC(C)NCC(O)COc1ccc(CC(N)=O)cc1 (configuration not stated)
not listed: [10]
inactive: all other assays above

CCCOCCO
not listed: [3] | [10]
inactive: all other assays above

CC(=O)Nc1ccc(C(=O)CCl)cc1
active: [1] 9 µM | [4] 8.57 µM | [5] 8.67 µM
not listed: [8] | [10]
inactive: all other assays above

CCCCCCCCCCCCN1CCCCCC1=O
not listed: [2]
inactive: all other assays above

Cc1ccc(S(N)(=O)=O)cc1
not listed: [2] | [3]
inactive: all other assays above

CS(=O)(=O)OCCCCOS(C)(=O)=O
not listed: [2]
inactive: all other assays above

CN(c1nccc(=O)[nH]1)C1CCN(c2nc3ccccc3n2Cc2ccc(F)cc2)CC1
not listed: [2] | [9] | [10]
inactive: all other assays above

OCc1ccc(Cl)cc1Cl
not listed: [2]
inactive: all other assays above

CCCCCc1ccco1
active: [1] 111 µM | [7] 70 µM
inactive: [3] | [4] | [8] | [5] | [6]

COC(=O)c1ccc(OC)cc1
inactive: [1] | [4] | [5] | [6] | [9] | [7]

C/C=C(\C)C(=O)OCCc1ccccc1
not listed: [2]
inactive: all other assays above

CCCCCCCC/C=C\CCCCCCCC(=O)OCC
not listed: [2] | [3] | [10]
inactive: all other assays above
